TDP1 inh: blocks human tyrosyl-DNA phosphodiesterase 1. Q9NUW8. Potency, µM (doses to about 130 µM), most hits filed as inhibitors. recombinant TDP1, AlphaScreen DNA substrate cleavage. 0.28% of 350,000 active; note: nearly all actives have a fitted effect of over 40% in size
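E. coli-derived human Tdp1, 1 nM final. Cpd preinc 15 min RT; substrate 15 nM final, 5 min RT; AS bead mix 10 ug/ml final, 10 min RT. Signal loss = tyrosine-FITC cleavage. No-enzyme wells = max signal.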
CtBP-E1A inh: blocks the CtBP interaction with E1A; AlphaScreen GST-E1A/His-CtBP binding, 1536-well; stronger effect = lower value; activity change, % (concentration not given with the values); 0.49% of 340,000 active; in the data active = activity change below about -65%; inconclusive = mostly about -30% to -63%
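AlphaScreen with 125 nM GST-E1A and 125 nM His-CtBP (5X stocks) in Tris pH 8.0, 300 mM NaCl, BSA, Tween 20, TCEP. Compounds preincubated 2 h at 37 deg C, then glutathione donor/nickel acceptor beads added for 1 h at 37 deg C in dark.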
HP1b binding inh: HP1-beta chromodomain-methylated histone interaction inhibition. P83916. 0.56% of 390,000 active. Potency, µM (highest dose often 114 µM), actives largely listed as inhibitors. AlphaScreen HP1-beta / biotin-H3K9me3 peptide binding. AID 540317; note: nearly all actives have a fitted effect of over 70% in size
Target sequence (P83916 whole entry, looked up): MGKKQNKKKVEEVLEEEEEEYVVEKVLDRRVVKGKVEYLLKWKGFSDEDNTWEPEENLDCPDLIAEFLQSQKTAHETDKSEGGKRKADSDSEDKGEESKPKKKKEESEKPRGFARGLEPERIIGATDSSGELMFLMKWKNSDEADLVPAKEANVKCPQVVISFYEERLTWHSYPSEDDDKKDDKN
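Compound inhibition of the preformed complex between 50 nM HP1-beta and 50 nM biotinylated H3K9me3 peptide was read by AlphaScreen. Buffer was PBS pH 7.4 with 0.01% Tween-20. Incubations ran 30 min at room temperature, with 10 ug/mL donor/acceptor beads.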
JMJD2A Tudor: JMJD2A Tudor domain (human) inhibition. Potency, µM (top dose mostly 114 µM), usual class: inhibitors. O75164. AlphaScreen JMJD2A-Tudor / H3K4me3 peptide binding. 4.4% of 390,000 active; note: nearly all actives have a fitted effect of over 50% in size
BAZ2B inh: BAZ2B (human) inhibition | Q9UIF8 | 4.4% of 360,000 active | Potency, µM (doses to about 114 µM), hits mostly inhibitors | AlphaScreen BAZ2B-H3K14Ac peptide displacement; note: nearly all actives have a fitted effect of over 60% in size
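AlphaScreen displacement of biotin-H3(5-23)K14Ac peptide (50 nM final) from BAZ2B (50 nM final) in PBS pH 7.4, 0.01% Tween-20; complex preformed 30 min RT, then compounds (top 110 uM) 30 min RT, beads 20 min dark.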
Six1-Eya2 blk: blocks human Six1 binding to Eya2. Q15475+O00167. AlphaScreen GST-Six1/His-Eya2 binding, biochemical; stronger effect = lower value. activity change, % (test concentration not listed). 0.56% of 360,000 active. AID 651725; in the data active = activity change below about -65%; inconclusive = mostly about -30% to -63%
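Homogeneous AlphaScreen proximity assay pairing GST-Six1 with His-tagged Eya2 (added as 5X mix: 250 nM and 500 nM) in 50 mM Tris pH 8.0, 300 mM NaCl, 1 mM TCEP. Glutathione donor and nickel acceptor beads; 1 h, 37 °C, dark.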
A number is an active result; i = inactive; ? = inconclusive; nt = not tested or not shown; [ ] = dose if it differs, or a comment. This is a sample that favours compounds with a hit; in the whole collection about 5.3% have one here. Unless noted, calls come from the whole dose curve; as a rule, active = well fitted inhibition curve with a large enough effect; inconclusive = small, poorly fitted or top-dose-only effect; inactive = no such curve, though single readings can be large or run the other way.

SMILES | TDP1 inh | CtBP-E1A inh | HP1b binding inh | JMJD2A Tudor | BAZ2B inh | Six1-Eya2 blk
CCOC(=O)C(=O)NCc1ccc(/C=C2/N=C(C)C(C(=O)OCC)=C2O)o1 | i | i | i | i | i | i
CC(C)N1CCc2c(sc(NC(=O)c3ccc4ccccc4c3)c2C(N)=O)C1 | i | i | i | i | i | i
CC(=O)C1=C(O)C=C(c2ccco2)CC1c1ccco1 (stereo unspecified) | i | i | i | i | 56.2µM | i
CCN(CC)CCCC(C)n1c(-c2ccccc2)nc2c(N3CCOCC3)nc(C)nc21 (stereo unspecified) | i | nt | nt | nt | nt | nt
N#Cc1nc(-c2ccc(OCc3ccccc3)cc2)oc1NCCCn1ccnc1 | i | i | 45µM | 28µM | 18µM | i
CC(OCC(O)CN1CCN(S(=O)(=O)c2ccc(Cl)cc2)CC1)c1ccc(Cl)cc1 (stereo unspecified) | nt | i | nt | nt | nt | i
CCc1nn(CC(=O)NCc2ccc(OC)c(OC)c2)c(=O)c2cc3sc(C)cc3n12 | i | nt | i | i | i | nt
CC(C)COc1ccc(C(=O)N(CC(=O)Nc2ccccc2C(F)(F)F)Cc2ccco2)cc1 | nt | i | i | i | i | i
CN(C)c1ccc(NC(=O)C2C3C=CC(C3)C2C(=O)O)cc1 (stereo unspecified) | nt | ? | i | ? | 35µM | ?
CC(O)CN(CCC(N)=O)CCC(N)=O (stereo unspecified) | i | i | i | ? | 56µM | i
Cc1nnc(SCC2=C(C(=O)O)N3C(=O)C(NC(=O)C(C)n4nc(C(F)(F)F)cc4C)C3SC2)s1 (stereo unspecified) | nt | i | i | 63µM | 50µM | i
CCc1ccc(NC(=O)CSc2nc3c(sc4ccccc43)c(=O)n2CCCOC)cc1 | i | nt | i | i | i | nt
Nc1cccc2c1C(=O)N(C(=O)/C=C/c1ccc(F)cc1)C2=O | i | -65.3 | i | i | i | i
Nc1ccc(Nc2ccccc2)c(Cl)c1 | i | i | ? | ? | 50.1µM | ?
Cc1cc2c(s1)c1cnn(Cc3cccc(C(F)(F)F)c3)c(=O)c1n2C | nt | nt | nt | i | nt | nt
O=C(NC1(C(F)(F)F)C(=O)Nc2c1c(=O)[nH]c(=O)n2Cc1ccco1)C1CCCCC1 (stereo unspecified) | i | i | i | 79.4µM | i | i
CCC(/C=C1\Sc2ccc(OC)cc2N1CC)=C\c1sc2ccc(OC)cc2[n+]1CCCS(=O)(=O)[O-] | i | i | i | ? | 22µM | ?
COc1ccc(OCc2nc3ccccc3n2C(C)c2ccccc2)cc1 (stereo unspecified) | nt | nt | i | i | i | nt
CCC(=O)Nc1ccc(NC(=O)c2ccccn2)cn1 | i | i | i | i | i | i
CCCCC(=O)Nc1cccc(OCc2cc(=O)n3ccccc3n2)c1 | i | nt | i | i | i | nt
Cc1ccc(S(=O)(=O)NCCC(=O)N2CCC(Cc3ccccc3)CC2)cc1 | nt | i | i | i | i | i
CCOC(=O)CSC1=C(C#N)C(=O)NC(c2ccc(OC)c(OC)c2)S1 (stereo unspecified) | i | i | ? | 39.8µM | 50.1µM | i
N#C/C(=C\c1ccc([N+](=O)[O-])o1)C(=O)Nc1ccc(F)cc1 | i | i | i | ? | 45µM | i
COc1ccc(NC(=O)c2cc(-c3ccccc3)nc3c2cnn3C(C)C)cc1 | i | i | ? | 79µM | i | ?
COc1ccc(/C=C/C(=O)c2ccc(O)cc2)cc1CN1CCOCC1 | i | -85.8 | i | i | i | ?
SMILES | TDP1 inh | CtBP-E1A inh | HP1b binding inh | JMJD2A Tudor | BAZ2B inh | Six1-Eya2 blk
Cc1nn2c(C(F)(F)F)cc(-c3ccc(OC(C)C)cc3)nc2c1C#N | i | nt | i | i | i | nt
COc1ccccc1CC(=O)Nc1cc(S(=O)(=O)N2CCOCC2)ccc1N1CCOCC1 | i | i | i | i | i | i
Cc1ccc([N+](=O)[O-])cc1N=C(c1cccc([N+](=O)[O-])c1)N1CCOCC1 | i | i | i | i[11.4 µM] | i | i
CCOC(=O)CCN(c1ccccc1)S(=O)(=O)c1ccc2[nH]c(=O)ccc2c1 | i | nt | i | i | i | nt
Cc1ccc(CN2CCc3nc(Nc4ccc5c(c4)OCCO5)ncc3C2)cc1 | i | nt | ? | 44.7µM | 39.8µM | nt
Cc1cc(O)ccc1Nc1nc(-c2sc(N)nc2C)cs1 | i | -67 | i | 50µM | i | ?
CC(C)Oc1ccc(C(=O)N2CCN(c3nc4c(F)cc(F)cc4s3)CC2)cc1 | i | nt | i | i | i | nt

Screening results: PubChem BioAssay, National Center for Advancing Translational Sciences (NCATS)
